Laboratory results published in PubChem BioAssay (Tox21).
Records with an inconclusive call do not appear. Activity calls are given as the source filed them. Unless noted, calls come from the whole dose curve.

Assays:
[1] = Nuclear factor erythroid 2-related factor 2/antioxidant responsive element (Nrf2/ARE) small molecule agonists: qHTS cell viability counter screen in human keratinocytes (AID 1919968; active = well fitted curve in the direction sought with a large enough effect in the repeat runs; an effect the other way counts as inactive or inconclusive; note: nearly all actives have a fitted effect of over 55% in size)
Method in brief: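 KeratinoSens HaCaT cells, 1,500/well, preincubated 5 h, then exposed to compounds in DMSO for 23 h at 37 C/5% CO2. Viability read as CellTiter-Fluor fluorescence after 1 h, in the same wells as the ARE-luciferase read.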

[2] = Nuclear factor erythroid 2-related factor 2/antioxidant responsive element (Nrf2/ARE) small molecule agonists: luciferase reporter gene qHTS assay in human keratinocytes (AID 1919969); note: nearly all actives have a fitted effect of over 35% in size
[3] = target: Gonadotropin-releasing hormone receptor (Homo sapiens) (UniProt P30968); test: Human gonadotropin-releasing hormone receptor (GnRHR) small molecule agonists, calcium flux assay in GnRHR-HEK293 cells (AID 1920063); note: nearly all actives have a fitted effect of over 35% in size
Gonadotropin-releasing hormone receptor (Homo sapiens), sequence (P30968 whole entry, looked up): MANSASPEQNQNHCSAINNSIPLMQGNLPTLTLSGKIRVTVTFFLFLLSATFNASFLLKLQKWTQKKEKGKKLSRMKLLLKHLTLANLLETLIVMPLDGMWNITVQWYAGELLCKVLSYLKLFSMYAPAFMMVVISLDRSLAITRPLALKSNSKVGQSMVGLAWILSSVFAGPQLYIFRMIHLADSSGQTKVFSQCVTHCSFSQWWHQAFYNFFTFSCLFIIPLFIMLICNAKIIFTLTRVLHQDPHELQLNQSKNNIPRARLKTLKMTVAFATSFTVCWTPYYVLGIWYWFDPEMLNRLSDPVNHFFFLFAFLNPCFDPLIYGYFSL
Method in brief: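 HEK293 cells stably expressing human GnRHR were dye-loaded for 1 h at 37 C. Compound was added in agonist mode and fluorescence (Ex/Em 480/540) recorded kinetically for 3 min. Fifteen concentrations, triplicates.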

[4] = target: KiSS-1 receptor (Homo sapiens) (UniProt Q969F8); test: Human kisspeptin (KISS1R) small molecule agonists, calcium flux assay in KISS1R-HEK293 cells (AID 1920064; active = well fitted curve in the direction sought with a large enough effect in the repeat runs; an effect the other way counts as inactive or inconclusive)
KiSS-1 receptor (Homo sapiens), sequence (Q969F8 whole entry, looked up): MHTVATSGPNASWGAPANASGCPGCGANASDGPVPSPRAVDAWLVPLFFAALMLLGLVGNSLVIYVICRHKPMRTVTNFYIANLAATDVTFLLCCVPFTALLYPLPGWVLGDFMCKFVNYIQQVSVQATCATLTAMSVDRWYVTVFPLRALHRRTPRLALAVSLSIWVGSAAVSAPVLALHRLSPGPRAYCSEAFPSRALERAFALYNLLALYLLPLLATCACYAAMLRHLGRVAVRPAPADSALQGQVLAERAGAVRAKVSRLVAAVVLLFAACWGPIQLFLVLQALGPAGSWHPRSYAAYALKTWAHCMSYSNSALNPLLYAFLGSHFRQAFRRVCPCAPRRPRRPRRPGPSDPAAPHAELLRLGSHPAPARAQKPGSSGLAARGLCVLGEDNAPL
Method in brief: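 HEK293 cells stably expressing human KISS1R were loaded with calcium dye for 1 h at 37 C, then given compound; fluorescence (Ex/Em 480/540) was read kinetically for 3 min. Fifteen concentrations, triplicate.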

[5] = G protein-coupled receptor (GPCR) small molecule agonists, calcium flux assay: HEK293 wild type cell line counter screen (AID 1920065)
Method in brief: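 Wild-type HEK293 cells plated 18 h, loaded with calcium dye 1 h at 37 C, then compounds added in agonist mode (ATP as positive control). Kinetic fluorescence Ex/Em 480/540 recorded 3 min at 1 sec intervals; 15 concentrations, triplicate.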

[6] = p53 small molecule agonists, cell-based qHTS assay with human liver microsomes (AID 1963577)
Method in brief: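 Compounds act here after metabolic activation: human liver microsomes and NADPH, both at 0.5 mg/mL final, were co-added to p53RE-bla cells. Incubation ran 16 h at 37 C, followed by LiveBLAzer detection.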

[7] = p53 small molecule agonists, cell-based qHTS assay with rat liver microsomes (AID 1963578)
Method in brief: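 Read-out is beta-lactamase reporter fluorescence (LiveBLAzer, 2 h, room temperature, dark) in p53RE-bla cells treated 16 h at 37 C with compound, rat liver microsomes and NADPH, both 0.5 mg/mL final.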

[8] = p53 small molecule agonists, cell-based qHTS assay with human liver microsomes: qHTS cell viability counter screen (AID 1963579); note: nearly all actives have a fitted effect of over 45% in size
Method in brief: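 Cells carrying the p53 response-element beta-lactamase reporter are treated for 16 h at 37 C with test compounds in the presence of human liver microsomes and NADPH (both 0.5 mg/mL final); ATP-based CellTiter-Glo luminescence then reports viability.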

[9] = p53 small molecule agonists, cell-based qHTS assay with rat liver microsomes: qHTS cell viability counter screen (AID 1963580); note: nearly all actives have a fitted effect of over 45% in size
Method in brief: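 Intracellular ATP, by CellTiter-Glo luminescence, defines viability. HCT-116 p53RE-bla cells, 4,000 per well, were compound-treated in the presence of rat liver microsomes and NADPH for 16 h at 37 C.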

[10] = p53 small molecule agonists, cell-based qHTS assay: qHTS cell viability counter screen (AID 1963581); note: nearly all actives have a fitted effect of over 45% in size
Method in brief: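 p53RE-bla HCT-116 cells, compounds added 5 h after plating and incubated 16 h at 37 C. Cytotoxicity measured in the same wells as intracellular ATP by CellTiter-Glo luminescence after 30 min at room temperature.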

[11] = p53 small molecule agonists, cell-based qHTS assay (AID 1963582; active = well fitted activation curve with a large enough effect in the signal ratio in the repeat runs, not every such curve was filed as active; the % refers to the signal ratio)
Method in brief: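 p53RE-bla reporter cells, compounds added in DMSO after 5 h plating, incubated 16 h at 37 C. Beta-lactamase read via 2 h room-temperature LiveBLAzer B/G FRET substrate, fluorescence intensity.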

[12] = target: 5-hydroxytryptamine receptor 2A (Homo sapiens) (UniProt P28223); test: 5-hydroxytryptamine receptor 2A (HTR2A) small molecule antagonists, cell-based qHTS assay (AID 1963586); note: nearly all actives have a fitted effect of over 45% in size
5-hydroxytryptamine receptor 2A (Homo sapiens), sequence (P28223 whole entry, looked up): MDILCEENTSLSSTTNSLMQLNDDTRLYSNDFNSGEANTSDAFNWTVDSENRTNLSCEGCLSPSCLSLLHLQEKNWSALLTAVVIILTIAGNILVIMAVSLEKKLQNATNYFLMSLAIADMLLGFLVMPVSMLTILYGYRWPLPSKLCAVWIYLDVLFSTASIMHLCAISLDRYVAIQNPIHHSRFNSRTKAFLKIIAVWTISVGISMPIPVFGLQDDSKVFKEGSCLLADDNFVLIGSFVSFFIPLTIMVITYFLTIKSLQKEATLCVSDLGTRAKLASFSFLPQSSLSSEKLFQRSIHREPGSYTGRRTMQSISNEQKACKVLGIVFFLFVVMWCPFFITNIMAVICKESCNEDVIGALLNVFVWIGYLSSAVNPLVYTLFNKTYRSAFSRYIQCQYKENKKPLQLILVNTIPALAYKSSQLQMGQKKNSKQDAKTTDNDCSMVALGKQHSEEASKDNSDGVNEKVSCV
Method in brief: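 Antagonist-mode intracellular calcium assay: DOI (4 nM) added after 5 min compound pre-incubation at room temperature to dye-loaded HTR2A-CHO cells. Fluorescence followed for 3 min, sampled every second.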

[13] = target: 5-hydroxytryptamine receptor 2A (Homo sapiens) (UniProt P28223); test: 5-hydroxytryptamine receptor 2A (HTR2A) small molecule agonists, cell-based qHTS assay (AID 1963587); note: nearly all actives have a fitted effect of over 30% in size
Method in brief: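 Kinetic calcium-flux fluorescence (2 min, 1 sec intervals) after compound addition in agonist mode. HTR2A-CHO cells were cultured 18 h, then dye-loaded 1 h at 37 C.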

[14] = target: Muscarinic acetylcholine receptor M1 (Homo sapiens) (UniProt P11229); test: Cholinergic receptor muscarinic 1 (CHRM1) small molecule antagonists, cell-based qHTS assay (AID 1963588); note: nearly all actives have a fitted effect of over 40% in size
Muscarinic acetylcholine receptor M1 (Homo sapiens), sequence (P11229 whole entry, looked up): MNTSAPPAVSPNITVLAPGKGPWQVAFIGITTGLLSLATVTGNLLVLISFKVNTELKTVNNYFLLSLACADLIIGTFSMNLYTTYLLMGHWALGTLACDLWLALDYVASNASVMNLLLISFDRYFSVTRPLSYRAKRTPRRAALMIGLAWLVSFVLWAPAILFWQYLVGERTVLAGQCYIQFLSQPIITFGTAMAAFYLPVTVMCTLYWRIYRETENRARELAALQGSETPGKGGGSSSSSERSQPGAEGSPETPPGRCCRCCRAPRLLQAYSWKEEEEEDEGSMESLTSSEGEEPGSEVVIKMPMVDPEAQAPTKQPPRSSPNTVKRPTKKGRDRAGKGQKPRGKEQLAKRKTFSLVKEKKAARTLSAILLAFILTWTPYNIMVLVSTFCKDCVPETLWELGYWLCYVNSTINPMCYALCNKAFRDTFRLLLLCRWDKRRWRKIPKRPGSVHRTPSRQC
Method in brief: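 CHRM1-CHO calcium-flux assay, antagonist mode. Cells were seeded 18 h, dye-loaded 1 h at 37 C and given compound for 5 min at RT, then acetylcholine was added at 50nM. FDSS fluorescence was read 3 min; 15 concentrations, three runs.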

[15] = target: Muscarinic acetylcholine receptor M1 (Homo sapiens) (UniProt P11229); test: Cholinergic receptor muscarinic 1 (CHRM1) small molecule agonists, cell-based qHTS assay (AID 1963589); note: nearly all actives have a fitted effect of over 35% in size
Method in brief: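 CHO cells stably expressing human CHRM1 were loaded with calcium dye for 1 h at 37 C, then compound was added in agonist mode. Intracellular calcium fluorescence was followed kinetically at 1 s intervals. Fifteen concentrations were tested in three independent runs.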

[16] = cAMP Responsive Elements (CRE) small molecule agonists, cell-based qHTS assay (AID 1963590)
Method in brief: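 CRE-bla HEK 293T cells, 2,000/well in DMEM with 10% dialyzed FBS and 25 mM HEPES, pre-incubated 18 h at 37 C, then exposed to compound 3 h at 37 C. Beta-lactamase reporter read with LiveBLAzer B/G FRET substrate after 2 h at room temperature.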

[17] = cAMP Responsive Elements (CRE) small molecule antagonists, cell-based qHTS assay (AID 1963591; active = well fitted inhibition curve with a large enough effect in the signal ratio in the repeat runs, not every such curve was filed as active; the % refers to the signal ratio)
Method in brief: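 CRE-bla HEK293T cells plated 18 h, then given compound plus NKH477 at 0.25 uM final for 3 h at 37C. Beta-lactamase reporter read with LiveBLAzer B/G FRET substrate after 2 h at room temperature.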

[18] = target: Beta-2 adrenergic receptor (Homo sapiens) (UniProt P07550); test: Adrenergic beta2 receptor (ADRB2) small molecule antagonists, cell-based qHTS assay (AID 1963592); note: series mostly up to about 92 µM; nearly all actives have a fitted effect of over 50% in size
Beta-2 adrenergic receptor (Homo sapiens), sequence (P07550 whole entry, looked up): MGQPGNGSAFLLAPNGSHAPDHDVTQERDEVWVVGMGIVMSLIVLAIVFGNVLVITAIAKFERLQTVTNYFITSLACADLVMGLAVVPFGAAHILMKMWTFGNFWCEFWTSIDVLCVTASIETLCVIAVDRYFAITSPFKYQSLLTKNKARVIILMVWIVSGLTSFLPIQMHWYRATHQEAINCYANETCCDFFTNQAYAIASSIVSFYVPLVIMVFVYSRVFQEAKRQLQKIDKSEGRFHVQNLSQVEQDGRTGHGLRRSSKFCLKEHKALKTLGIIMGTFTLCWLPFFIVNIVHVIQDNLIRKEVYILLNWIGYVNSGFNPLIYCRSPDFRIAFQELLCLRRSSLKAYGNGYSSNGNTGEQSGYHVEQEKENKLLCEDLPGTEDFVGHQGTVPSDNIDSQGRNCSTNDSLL
Method in brief: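 Cells (CHO, stable ADRB2 overexpression) incubated 18-20hr at 37C; compounds added from DMSO; agonist mix (1nM isoproterenol, 100uM IBMX, 25uM Ro-20-1724) added; 0.5hr RT; d2-cAMP and anti-cAMP-cryptate added; 1hr RT; 665/615 nm read.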

[19] = target: D(2) dopamine receptor (Homo sapiens) (UniProt P14416); test: Dopamine D2 receptor (DRD2) small molecule agonists, cell-based qHTS assay (AID 1963594); note: nearly all actives have a fitted effect of over 35% in size
D(2) dopamine receptor (Homo sapiens), sequence (P14416 whole entry, looked up): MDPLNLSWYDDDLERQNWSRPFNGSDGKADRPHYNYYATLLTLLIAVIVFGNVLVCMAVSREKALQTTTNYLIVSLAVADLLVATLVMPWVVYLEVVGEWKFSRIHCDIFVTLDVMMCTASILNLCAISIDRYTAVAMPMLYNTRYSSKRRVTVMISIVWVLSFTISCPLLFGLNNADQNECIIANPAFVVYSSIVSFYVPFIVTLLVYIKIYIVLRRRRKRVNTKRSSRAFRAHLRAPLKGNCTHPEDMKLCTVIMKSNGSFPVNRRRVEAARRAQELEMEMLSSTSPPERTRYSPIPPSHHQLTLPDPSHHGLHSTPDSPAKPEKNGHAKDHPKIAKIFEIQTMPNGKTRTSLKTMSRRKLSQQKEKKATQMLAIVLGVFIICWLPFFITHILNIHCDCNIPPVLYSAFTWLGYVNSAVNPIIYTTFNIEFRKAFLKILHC
Method in brief: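 cAMP accumulation in DRD2-HEK293 cells measured by HTRF after 1 h detection; compounds added 10 min before NKH477 (200nM […]) forskolin-analogue stimulation, 30 min at room temperature, with Ro20-1724 present at 0.1 mM final.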

[20] = target: D(2) dopamine receptor (Homo sapiens) (UniProt P14416); test: Dopamine D2 receptor (DRD2) small molecule antagonists, cell-based qHTS assay (AID 1963595; active = well fitted inhibition curve with a large enough effect in the signal ratio in the repeat runs, with a control signal flat; the % refers to the signal ratio)
Method in brief: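 HEK293 cells stably expressing DRD2 were preincubated with 0.1 mM Ro20-1724, then with compound for 10 min at room temperature. Cells were stimulated with 200 nM NKH477 plus 12 nM quinpirole for 30 min, and cAMP was read by HTRF.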
% is set by controls: 0 for no effect and ±100 for the full control effect.

CCOC(=O)CCc1ccccc1
inactive: Potency [1] | Potency [2] | Potency [3] | outcome [4] | outcome [5] | Potency [6] | Potency [7] | Potency [8] | Potency [9] | Potency [10] | Potency [11] | Potency [12] | Potency [13] | Potency [14] | Potency [15] | Potency [16] | Potency [17] | Potency [18] | Potency [19] | Potency [20]

Cc1ccc(N)nc1
inactive: Potency [1] | Potency [2] | Potency [3] | outcome [4] | outcome [5] | Potency [6] | Potency [7] | Potency [8] | Potency [9] | Potency [10] | Potency [11] | Potency [12] | Potency [13] | Potency [14] | Potency [15] | Potency [16] | Potency [17] | Potency [18] | Potency [19] | Potency [20]

O=[N+]([O-])c1ccc(CO)cc1
inactive: Potency [1] | Potency [2] | Potency [3] | outcome [4] | outcome [5] | Potency [6] | Potency [7] | Potency [8] | Potency [9] | Potency [10] | Potency [11] | Potency [12] | Potency [13] | Potency [14] | Potency [15] | Potency [16] | Potency [17] | Potency [19] | Potency [20]

CCCCCOC(=O)CCC
inactive: Potency [1] | Potency [2] | Potency [3] | outcome [4] | outcome [5] | Potency [6] | Potency [7] | Potency [8] | Potency [9] | Potency [10] | Potency [11] | Potency [12] | Potency [13] | Potency [14] | Potency [15] | Potency [16] | Potency [17] | Potency [18] | Potency [19] | Potency [20]

[O]=[Mo](=[O])=[O]
inactive: activity change, negative = cytotoxicity [1] 1.36% [at 19 µM] | activity, positive = activation [2] -5.06% [at 19 µM] | activity change [3] -0.246% [at 11.8 µM, active compounds read high] | activation [4] -1.57% [at 15.8 µM] | activation [5] -0.132% [at 11.8 µM] | activation [6] -1.11% [at 13.5 µM] | activation [7] -0.845% [at 13.6 µM] | activity change, negative = cytotoxicity [8] 2.49% [at 13.5 µM] | activity change, negative = cytotoxicity [9] 5.17% [at 13.5 µM] | activity change, negative = cytotoxicity [10] 14.2% [at 13.5 µM] | activation [11] -2.07% [at 13.5 µM] | activity, negative = inhibition [12] -16.5% [at 12.7 µM] | activation [13] 4.75% [at 15.9 µM] | activity, negative = inhibition [14] 1.32% [at 12.6 µM] | activation [15] 0.586% [at 15.8 µM] | activation [16] 0.435% [at 19 µM] | activity change, negative = inhibition [17] 1.4% [at 18.9 µM] | activity change, negative = inhibition [18] -19.7% [at 19 µM] | activity change, negative = inhibition [20] -0.307% [at 18.9 µM]

CCCCCCCC(C)=O
inactive: Potency [1] | Potency [2] | Potency [3] | outcome [4] | outcome [5] | Potency [6] | Potency [7] | Potency [8] | Potency [9] | Potency [10] | Potency [11] | Potency [12] | Potency [13] | Potency [14] | Potency [15] | Potency [16] | Potency [17] | Potency [19] | Potency [20]

C=C(C)C(=O)OC1CC(C)CC(C)(C)C1 (configuration not stated)
inactive: Potency [1] | Potency [2] | Potency [3] | outcome [4] | outcome [5] | Potency [6] | Potency [7] | Potency [8] | Potency [9] | Potency [10] | Potency [11] | Potency [12] | Potency [13] | Potency [14] | Potency [15] | Potency [16] | Potency [17] | Potency [18] | Potency [19] | Potency [20]
